# According to PubChem BioAssay (NCATS):
# Records with an inconclusive call do not appear. Activity calls are given as the source filed them. Unless noted, the call rests on the fitted dose curve; in most records, active means well fitted curve in the direction sought with a large enough effect; inconclusive means small, poorly fitted or top-dose-only effect, or another doubt; inactive means no such curve, though single readings can be large; an effect the other way counts as inactive or inconclusive.
# What was measured:
# [1] = P-glycoprotein substrates identified in KB-8-5-11 adenocarcinoma cell line, qHTS therapeutic library screen (AID 1346987); further: nearly all actives have a fitted effect of over 65% in size; further: potency means the concentration at half of the fitted maximal effect
# Outline: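 In this qHTS, P-gp-rich KB-8-5-11 cells received library compounds across a concentration range. Viability was quantified by luminescence after 72 h at 37 degree C.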
# [2] = tested on: Zika virus NS2B-NS3 protease (unlinked complex); experiment: Primary screen GU Rhodamine qHTS for Zika virus inhibitors: Unlinked NS2B-NS3 protease assay (AID 1347159); further: on the % scale 0 is the no-effect control and ±100 the full control effect; nearly all actives have a fitted effect of over 60% in size
# Outline: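 Enzyme 25 nM in Tris-HCl pH 8.0 + 0.01% Tween 20; compounds up to 114 microM, 15 min RT dark; + Rhod110 substrate 1.5 microM; read t0 and 15 min; delta fluorescence → % inhibition → 4-parameter Hill fit.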
# [3] = tested on: NIH3T3; experiment: Cytotoxic Profiling of Annotated Libraries Using Quantitative High-Throughput Screening (AID 1296008); conditions: Five cell lines viability, CellTiter-Glo ATP luminescence, 48-72 h; max response: stronger effect = lower value; further: nearly all actives have a fitted effect of over 60% in size; further: potency means the concentration at half of the fitted maximal effect; on max response: on the % scale 0 is the no-effect control and ±100 the full control effect
# Outline: (§1)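 Compounds were pin-transferred onto cells and incubated 48 or 72 hr at 37 degree Celsius, 95% humidity. CellTiter-Glo was added, plates sat 10 min at room temperature, then ATP-coupled luminescence was imaged as the viability read-out.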
# [4] = tested on: HaCat; experiment: as above; conditions: Five cell lines viability, CellTiter-Glo ATP luminescence, 48-72 h; max response: stronger effect = lower value
# Outline: as §1
# [5] = qHTS to identify inhibitors of the type 1 interferon - major histocompatibility complex class I in skeletal muscle: primary screen against the NCATS Mechanism Interrogation Plate v5.0 (MIPE) Libary (AID 1347411); further: nearly all actives have a fitted effect of over 65% in size; further: potency means the concentration at half of the fitted maximal effect;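 on activity change, negative = inhibition: plate controls were vehicle for no effect and reference inhibitor for full effect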
# Outline: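 HLA-B HiBit myoblasts, dexamethasone-free medium + 4 ng/ml IFN-b, 24 h compound, 11-pt 1:3 from 46 uM final. Readout: Nano-Glo HiBiT lytic luminescence after 10 min lysis, RT.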
# [6] = qHTS drug screen for cell cycle checkpoint inhibitors in PARPi-resistant BRCA-mutant ovarian cancer cell lines. (AID 1963452; calls by dose curve); conditions: PEO1/OlaR viability, CellTiter-Glo luminescence, 96 h, stronger effect = lower value
# Outline: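 PEO1, PEO4 and PEO1/OlaR ovarian cancer cells, 600 per well, exposed 96 h at 37C to a dilution series. Viability read by CellTiter-Glo luminescence, normalized to DMSO and empty wells; activity summarized as Z-AUC.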
# [7] = molecular target: Cytochrome P450 2D6 (Homo sapiens) (UniProt P10635); experiment: Cytochrome P450 family 2 subfamily D member 6 (CYP2D6) small molecule antagonists: luciferase biochemical (cell-free) qHTS assay (AID 1645840; active means well fitted curve in the direction sought with a large enough effect in the repeat runs; an effect the other way counts as inactive or inconclusive; further: potency means the concentration at half of the fitted maximal effect; nearly all actives have a fitted effect of over 55% in size)
# Outline: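 P450-Glo CYP2D6 system: proluciferin substrate converted by enzyme to luciferin, read by luminescence proportional to activity. Enzyme-substrate mix with compound 10 min at room temperature, then NADPH regeneration 1 h before detection reagent.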
# [8] = molecular target: Cytochrome P450 2C9 (Homo sapiens) (UniProt P11712); experiment: Cytochrome P450 family 2 subfamily C member 9 (CYP2C9) small molecule antagonists: luciferase biochemical (cell-free) qHTS assay (AID 1645842; active means well fitted curve in the direction sought with a large enough effect in the repeat runs; an effect the other way counts as inactive or inconclusive; further: nearly all actives have a fitted effect of over 55% in size; further: potency means the concentration at half of the fitted maximal effect; on activity change, negative = inhibition: on the % scale 0 is the no-effect control and ±100 the full control effect)
# Outline: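 P450-Glo CYP2C9 system: proluciferin substrate with enzyme in mix containing 0.4% BSA, 10 min at room temperature, then NADPH regeneration solution added and incubated 1 h at 37C. Detection reagent stopped reaction; luminescence read after 20 min as RLU.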
# [9] = tested on: SKOV3; experiment: Primary qHTS to identify gynecologic anti-cancer compounds using libraries of approved drugs and bioactive compounds (AID 1345084); conditions: Gynecologic cancer cell panel viability, ATPlite luminescence, 48 h; series mostly up to 57.5 µM; further: nearly all actives have a fitted effect of over 55% in size; further: potency means the concentration at half of the fitted maximal effect
# Outline: (§2)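 In this quantitative HTS, cell killing is estimated from loss of ATP-dependent luciferase light. Cells see five compound concentrations over a 48 h exposure.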
# [10] = tested on: CAOV3; experiment: as above; conditions: Gynecologic cancer cell panel viability, ATPlite luminescence, 48 h; series mostly up to 57.5 µM
# Outline: as §2
# [11] = molecular target: Catechol O-methyltransferase (Homo sapiens) (UniProt P21964); experiment: Confirmatory Screen for Target Class Profiling of Small Molecule Inhibitors of Methyltransferases (AID 1745852); conditions: MTase-Glo luminescence, SAH detection, recombinant enzyme; measured here: COMT max response; stronger effect = lower value; on activity change, negative = inhibition: on the % scale 0 is the no-effect control and ±100 the full control effect
# [12] = molecular target: Guanidinoacetate N-methyltransferase (Homo sapiens) (UniProt Q14353); experiment: as above; conditions: activity change, negative = inhibition: at 57.3 µM (top of the series) unless noted
# [13] = molecular target: Nicotinamide N-methyltransferase (Homo sapiens) (UniProt P40261); experiment: as above; conditions: MTase-Glo luminescence, SAH detection, recombinant enzyme; measured here: NNMT max response; stronger effect = lower value
# [14] = molecular target: Phenylethanolamine N-methyltransferase (Homo sapiens) (UniProt P11086); experiment: as above; conditions: MTase-Glo luminescence, SAH detection, recombinant enzyme; measured here: PNMT max response; stronger effect = lower value
# [15] = qHTS assay to identify inhibitors of the type 1 interferon - major histocompatibility complex class I in skeletal muscle: Counter screen cell viability and HiBit confirmation (AID 1347412); conditions: iHSKM muscle cells + IFN-b, HiBiT or CellTiter-Glo, 24 h; HiBiT; at 45.9 µM (top of the series); further: on the % scale 0 is the no-effect control and ±100 the full control effect; nearly all actives have a fitted effect of over 60% in size
# Outline: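 Duplicate plates, pinned identically: one read for HiBiT-tagged endogenous HLA-B luminescence, the other for ATP-content viability via CellTiter Glo. Cells were genome-engineered human myoblasts given 4 ng/ml IFN-b; compounds 12-pt, 1:3 from 46 uM final; 24 hr exposure.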
# [16] = measured here: PEO1 parental Z-AUC
# Chain of Cytochrome P450 2C9 (Homo sapiens) (P11712 whole entry, looked up): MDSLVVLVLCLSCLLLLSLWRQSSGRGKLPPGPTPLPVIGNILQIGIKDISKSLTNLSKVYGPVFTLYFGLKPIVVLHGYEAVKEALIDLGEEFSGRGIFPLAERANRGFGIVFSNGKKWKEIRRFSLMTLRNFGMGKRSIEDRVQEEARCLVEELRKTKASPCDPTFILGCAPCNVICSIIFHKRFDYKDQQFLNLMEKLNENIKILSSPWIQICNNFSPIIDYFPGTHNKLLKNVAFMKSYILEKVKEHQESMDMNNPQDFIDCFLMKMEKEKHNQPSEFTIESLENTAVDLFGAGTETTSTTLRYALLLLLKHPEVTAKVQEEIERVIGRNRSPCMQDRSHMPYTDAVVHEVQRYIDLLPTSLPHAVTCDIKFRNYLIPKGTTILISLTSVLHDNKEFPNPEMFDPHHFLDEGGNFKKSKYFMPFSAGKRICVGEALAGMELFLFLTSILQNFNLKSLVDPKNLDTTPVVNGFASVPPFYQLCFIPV
# Chain of Nicotinamide N-methyltransferase (Homo sapiens) (P40261 whole entry, looked up): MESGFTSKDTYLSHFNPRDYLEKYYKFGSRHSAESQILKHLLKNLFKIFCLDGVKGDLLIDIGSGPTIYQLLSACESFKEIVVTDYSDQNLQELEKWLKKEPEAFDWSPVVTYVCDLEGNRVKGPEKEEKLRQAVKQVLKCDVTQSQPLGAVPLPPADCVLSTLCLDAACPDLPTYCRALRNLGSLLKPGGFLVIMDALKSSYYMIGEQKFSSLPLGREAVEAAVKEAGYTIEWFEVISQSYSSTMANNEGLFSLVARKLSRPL
# Chain of Cytochrome P450 2D6 (Homo sapiens) (P10635 whole entry, looked up): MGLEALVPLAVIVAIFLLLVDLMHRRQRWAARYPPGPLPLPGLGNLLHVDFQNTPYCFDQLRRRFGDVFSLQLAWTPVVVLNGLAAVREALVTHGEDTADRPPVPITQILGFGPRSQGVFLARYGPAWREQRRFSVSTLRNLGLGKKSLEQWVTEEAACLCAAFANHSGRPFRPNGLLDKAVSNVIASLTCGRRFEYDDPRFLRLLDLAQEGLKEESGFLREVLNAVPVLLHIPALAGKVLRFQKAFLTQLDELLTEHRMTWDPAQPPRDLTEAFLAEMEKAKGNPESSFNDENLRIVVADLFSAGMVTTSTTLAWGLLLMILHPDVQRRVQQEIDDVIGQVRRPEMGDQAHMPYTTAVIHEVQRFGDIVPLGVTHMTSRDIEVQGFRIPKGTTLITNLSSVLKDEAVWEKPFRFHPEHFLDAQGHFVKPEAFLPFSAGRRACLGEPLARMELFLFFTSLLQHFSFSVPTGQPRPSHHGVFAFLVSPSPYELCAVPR
# Chain of Catechol O-methyltransferase (Homo sapiens) (P21964 whole entry, looked up): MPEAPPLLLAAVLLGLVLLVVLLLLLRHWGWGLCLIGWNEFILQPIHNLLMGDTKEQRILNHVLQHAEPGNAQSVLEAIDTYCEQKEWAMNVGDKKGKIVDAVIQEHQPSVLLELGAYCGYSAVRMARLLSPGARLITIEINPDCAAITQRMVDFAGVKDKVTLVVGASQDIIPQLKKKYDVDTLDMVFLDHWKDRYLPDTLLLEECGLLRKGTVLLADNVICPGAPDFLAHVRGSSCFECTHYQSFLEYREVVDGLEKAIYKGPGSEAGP
# Chain of Phenylethanolamine N-methyltransferase (Homo sapiens) (P11086 whole entry, looked up): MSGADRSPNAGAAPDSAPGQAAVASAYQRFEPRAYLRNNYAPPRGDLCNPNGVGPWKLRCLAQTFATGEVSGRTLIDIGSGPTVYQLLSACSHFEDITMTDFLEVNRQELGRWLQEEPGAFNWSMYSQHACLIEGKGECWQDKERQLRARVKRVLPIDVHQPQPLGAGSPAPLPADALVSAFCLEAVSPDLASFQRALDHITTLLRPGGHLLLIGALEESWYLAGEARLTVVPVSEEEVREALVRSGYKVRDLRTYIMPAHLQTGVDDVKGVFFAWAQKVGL
smiles,measurement,setting,value
C=C1[C@@H](C2=CC(=O)OC2)CC[C@@]2(O)[C@@H]1CC1[C@H]2CC[C@@H]2C[C@@H](O[C@H]3O[C@@H](C)[C@@H](O[C@@H]4O[C@H](CO[C@@H]5O[C@H](CO)[C@@H](O)[C@H](O)[C@H]5O)[C@@H](O)[C@H](O)[C@H]4O)[C@H](OC)[C@H]3O)CC[C@]12C (some centres not stated),Potency,[1],3.48 µM (active)
same,Potency,[2],inactive
same,outcome,[3],inactive
OCC(CO)(CO)NCC(O)Cn1c2ccc(Cl)cc2c2cc(Cl)ccc21 (configuration not stated),Potency,[1],inactive
same,max response,[4],1.65% (inactive)
COCCOCCOc1ccc(C2=N[C@@](C)(C(=O)O)CS2)c(O)c1,Potency,[2],inactive
same,max response,[4],-22.3% (inactive)
Cc1nc2ccc(C(=O)N3CCC4(CC3)CC(=O)c3c(cnn3C(C)C)C4)cc2[nH]1,Potency,[5],inactive
same,Z-AUC,[6],-0.421 (inactive)
same,Z-AUC,[6]; [16],-0.389
same,Z-AUC,[6]; measured here: PEO4 Z-AUC,-0.0398
same,max response,[4],-28.8% (inactive)
C=C1[C@@H](C)[C@H]2[C@H](Cc3c[nH]c4ccccc34)NC(=O)[C@]23C(=O)/C=C/C(=O)[C@H](O)/C(C)=C\[C@@H](C)C/C=C/[C@H]3[C@@H]1O,Potency,[1],inactive
same,Potency,[3],3.55 µM (active)
CC(C)(C)c1ccc(CNC(=S)NCc2ccc(NS(C)(=O)=O)c(F)c2)cc1,Potency,[7],3.38 µM (active)
same,Potency,[8],0.151 µM (active)
same,max response,[4],-44.1% (inactive)
CC1CCC2C(C)(C)C(O)CCC2(C)C12Cc1c(O)cc3c(c1O2)CN(C(CCCN=C(N)N)C(=O)O)C3=O (configuration not stated),Potency,[2],inactive
same,outcome,[4],inactive
same,Potency,[9],inactive
CCOC(=O)c1cccc(CNc2ccc(N(C)C(=O)Nc3ccccc3)cc2)c1,Potency,[2],inactive
same,Potency,[7],5.35 µM (active)
same,Potency,[8],0.601 µM (active)
same,max response,[4],-23.2% (inactive)
same,Potency,[10],inactive
same,Potency,[9],14.1 µM (active)
COc1cccc(CNC(=O)Nc2nc(-c3ccncc3)cs2)c1,Potency,[7],0.601 µM (active)
same,Potency,[8],0.239 µM (active)
same,max response,[4],-7.04% (inactive)
same,Potency,[9],inactive
COc1ccc(CNC(=O)Nc2ncc([N+](=O)[O-])s2)cc1,Potency,[1],23.1 µM (active)
same,Potency,[5],18.6 µM (active)
same,Potency,[8],7.56 µM (active)
same,Z-AUC,[6],-1.06 (inactive)
same,Z-AUC,[6]; [16],-0.517
same,Z-AUC,[6]; measured here: PEO4 Z-AUC,-0.518
same,max response,[4],3.95% (inactive)
same,Potency,[10],inactive
same,Potency,[9],inactive
O=C1c2c(O[C@@H]3O[C@H](CO)[C@@H](O)[C@H](O)[C@H]3O)cc(O)cc2OC1(O)Cc1ccc(O)cc1 (some centres not stated),Potency,[2],inactive
same,outcome,[4],inactive
Nc1ncnc2c1ncn2[C@@H]1O[C@H](CO)C[C@H]1O,Potency,[1],0.001 µM (active)
same,Potency,[2],inactive
same,Potency,[5],inactive
same,Z-AUC,[6],1.48 (inactive)
same,Z-AUC,[6]; [16],0.932
same,Z-AUC,[6]; measured here: PEO4 Z-AUC,0.673
same,max response,[4],-125% (inactive)
C=C1CC[C@@H]2[C@](C)(CO)[C@H](O)CC[C@@]2(C)[C@@H]1C/C=C1/C(=O)OC[C@@H]1O,Potency,[2],inactive
same,outcome,[4],inactive
CN1CCN(C(=O)c2ccc(Nc3nccc(-c4cccs4)n3)cc2Cl)CC1,Potency,[1],18.4 µM (active)
same,Potency,[2],inactive
same,Potency,[7],21.3 µM (active)
same,Potency,[8],0.674 µM (active)
same,activity,[11],-2.55%
same,"activity change, negative = inhibition",[12],0%
same,activity,[13],-31.1%
same,activity,[14],-3.47%
same,max response,[4],-21.8% (inactive)
same,Potency,[9],inactive
COc1cc(N2CCOCC2)ccc1Nc1ncc(F)c(Nc2ccccc2NS(C)(=O)=O)n1,Potency,[2],inactive
same,Potency,[8],2.13 µM (active)
same,activity,[11],-0.204%
same,"activity change, negative = inhibition",[12],2.81%
same,activity,[13],3.16%
same,activity,[14],-0.832%
same,Potency,[4],7.31 µM (active)
Nc1nc(NCC2CCC(CNS(=O)(=O)c3cccc4ccccc34)CC2)nc2ccccc12 (configuration not stated),Potency,[2],inactive
same,Potency,[7],3.38 µM (active)
same,Potency,[8],4.77 µM (active)
same,activity,[11],-12.1%
same,"activity change, negative = inhibition",[12],-4.41%
same,activity,[13],-26.1%
same,activity,[14],-28.4%
same,Potency,[3],20.6 µM (active)
OCC(Cc1ccccc1)Nc1nc(Oc2ccc3c(c2)CCC3)nc2c1ncn2Cc1ccc(-c2ccccc2)cc1 (configuration not stated),Potency,[4],18.4 µM (active)
same,Potency,[9],inactive
CC(=O)c1c(OCCN2CCCCC2)c(OCCC(C)c2ccc(F)cc2)c2oc(C)nc2c1C (configuration not stated),Potency,[1],20.6 µM (active)
same,Potency,[2],inactive
same,Potency,[7],0.477 µM (active)
same,Potency,[8],19 µM (active)
same,outcome,[4],inactive
Cc1cc2nc(NCCCO)n(CC(=O)c3cc(C(C)(C)C)c(O)c(C(C)(C)C)c3)c2cc1C,Potency,[1],18.4 µM (active)
same,Potency,[8],13.5 µM (active)
same,max response,[4],-19.8% (inactive)
same,Potency,[10],inactive
CNCc1ccc(C)c(NC(=O)c2ccc(Nc3nc(-c4ccccc4)c4ccccc4n3)cc2)c1,Potency,[2],inactive
same,Potency,[5],33 µM (active)
same,Potency,[7],12 µM (active)
same,Potency,[8],inactive
same,Potency,[3],18.4 µM (active)
same,"activity change, negative = inhibition",[15],-20% (inactive)
